Rows were chosen to be rich in hits. Some 1.4% of all compounds tested hit in one or more screens of this group.
GALR2 antag: blocks the human galanin receptor 2; O43603; GALR2-expressing cells, antagonist mode; inhibition, % at 4 µM; hit rate 0.39% among 140,000; AID 828;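 note: cells stimulated with galanin 1-16 at roughly its EC80; 0% = agonist challenge control and 100% = basal control without agonist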
S1P2 antag: antagonists of human S1P2 receptor | hit rate 0.21% among 97,000 | cell-based S1P2 antagonist assay, inhibition at 5 uM | inhibition, % at 5 µM | O95136 | AID 736; in the data active = inhibition above about 45%;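 note: CRE beta-lactamase reporter cells expressing human S1P2 stimulated with S1P; 0% = agonist at EC80 alone and 100% = agonist plus reference antagonist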
Target sequence (O95136 whole entry, looked up): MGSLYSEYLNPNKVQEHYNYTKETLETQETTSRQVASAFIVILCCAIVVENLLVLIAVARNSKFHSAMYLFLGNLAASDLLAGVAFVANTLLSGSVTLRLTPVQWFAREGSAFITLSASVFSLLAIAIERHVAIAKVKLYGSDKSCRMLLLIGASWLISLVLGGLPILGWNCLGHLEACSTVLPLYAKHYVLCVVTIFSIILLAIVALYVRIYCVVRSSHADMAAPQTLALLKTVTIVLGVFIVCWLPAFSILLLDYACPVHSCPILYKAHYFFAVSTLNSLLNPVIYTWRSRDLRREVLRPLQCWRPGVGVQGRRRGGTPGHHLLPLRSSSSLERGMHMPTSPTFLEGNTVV
GALR2 agonist: agonists of human galanin receptor 2 (GALR2) | O43603 | GALR2-expressing cells, agonist activation read-out | activation, % (concentration not given with the values) | hit rate 0.48% among 140,000 | AID 803; in the data active = activation above about 5%, passing the limit was not always enough;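 note: 0% = vehicle buffer wells and 100% = reference agonist at full effect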
S1P2 agonist: S1P2 (human) receptor agonism; hit rate 0.46% among 97,000; S1P2-expressing cell line, agonist reporter read-out; activation, % at 4.5 µM; AID 729; O95136; in the data active = activation above about 16%;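 note: 0% = vehicle low control and 100% = maximal reference agonist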
MT1-MMP txn act: activates MT1-MMP transcription | activation factor at 10 µM | HT1080 MT1-MMP promoter luciferase reporter, luminescence, overnight; stronger effect = higher value | hit rate 0.16% among 86,000;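 active = activation factor of at least 2 for MT1-MMP transcription at 10 µM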
Smad3 FoxH1 inh: Smad3 (human) transcription factor binding inhibition; AID 630; inhibition, % at 25 µM; hit rate 0.29% among 88,000; TR-FRET Smad3/Dy647-FoxH1 peptide binding, europium anti-His; P84022;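 active = compounds that reduce the energy-transfer binding signal between the protein and its labelled peptide by more than half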;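 note: 0% = Smad3 plus labelled peptide maximal FRET and 100% = peptide-only background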
GALR2 blk conf: GALR2 (human) antagonism confirmed. shares compounds with GALR2 antag. inhibition, % at 4 µM. GALR2-expressing cells, antagonist mode, inhibition. hit rate 60% among 480. AID 866;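 note: cells stimulated with galanin at about its EC80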
BLA inh counter: counter-screen for GALR2 antagonists: beta-lactamase reporter inhibitors; shares compounds with GALR2 antag; CHO NFAT-BLA reporter, beta-lactamase FRET, thapsigargin-stimulated; inhibition, % at 4.2 µM; hit rate 36% among 480; AID 867;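 active = inhibition above the mean inhibition across tested compounds plus 3 SD, cut at about 27% in these data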;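 note: 0% = 500 nM thapsigargin stimulated wells and 100% = unstimulated BSA only wells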
An asterisk follows results filed as active; . = no result given. Cut-off read from the data, not from the text of the source, unless noted: active = inhibition above about 27%; inactive = the rest.

SMILES	GALR2 antag	S1P2 antag	GALR2 agonist	S1P2 agonist	MT1-MMP txn act	Smad3 FoxH1 inh	GALR2 blk conf	BLA inh counter
CCC[C@H](Sc1nc(N)nc2nc[nH]c12)C(=O)O	.	.	.	.	.	7	.	.
CC(=O)Nc1ccc(S(=O)(=O)c2c(N)n(CCN3CCOCC3)c3nc4ccccc4nc23)cc1	12	.	0	.	0.9	0	.	.
O=C(O)[C@@H]1O[C@H]1C(=O)O	.	.	.	.	.	-4	.	.
Cc1ccc(C(=O)OCn2ncc(Cl)c(Cl)c2=O)cc1	85*	80*	-2	-5	.	.	94*	71*
O=c1c(O)c(-c2cccs2)oc2ccccc12	29*	15	-2	-6	1.1	8	31*	37*
CCOc1ccc(C2C(C(=O)OC)=CN(CCOC)C=C2C(=O)OC)cc1	5	.	4	.	1.1	0	.	.
O=C(O)c1cc(-c2ccc(-c3ccccc3)cc2)nc2cc3ccccc3cc12	.	.	.	.	.	10	.	.
COc1ccc(/C=C(/C(=O)c2cccs2)N2C=CC=CC2=C(C#N)C#N)cc1	38*	.	3	.	.	.	66*	55*
O=c1c2c(nc3cc(-c4ccc(F)cc4)[nH]n13)CCCC2	0	9	0	-1	.	2	.	.
O=C(O)/C=C/c1c2ccc(=O)c(O)c-2oc2c(O)c(O)ccc12	.	.	.	.	.	0	.	.
COc1cccc(Cn2c(NCc3ccco3)nc3c2c(=O)n(C)c(=O)n3C)c1	28*	.	-1	.	0.9	7	19	3
Cc1ccc(NC(=O)C2(c3ccccc3)CC2(Cl)Cl)cc1C (centres undefined)	-19	15	-1	-7	.	.	.	.
CC(=O)Nc1nc2n(n1)C(c1ccc(F)cc1)C=C(c1ccccc1)N2 (centres undefined)	31*	56*	-2	-9	1.1	11	28*	45*

Source: PubChem BioAssay (several laboratories)
